Only some compounds are listed: those with a hit (about 19% of all), similar ones and a draw of the others.
TDP1 cell noCPT = qHTS for Inhibitors of human tyrosyl-DNA phosphodiesterase 1 (TDP1): qHTS in cells in absence of CPT. DT40 Tdp1-/- hTDP1 cells, no CPT, ATP luminescence, 48 h. AID 686978, 2013. 420,000 compounds, 15% hits. Potency, µM (top dose mostly 46.2 µM), inactives show at the highest dose activity change, negative = growth inhibition, actives largely listed as inhibitors; also: potency is read from the fitted curve at half-maximal effect; nearly all actives have a fitted effect of over 55% in size
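Readout: luminescence from CellTiter-Glo after 30 min in the dark at RT. Cells: DT40 Tdp1-/- with stable hTDP1, 400/well. Exposure: compounds alone, ≥48 hr, 37 °C.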
TDP1 cell CPT = DT40-hTDP1 cell growth loss with CPT; 420,000 compounds, 12% hits; Potency, µM (doses to about 46.2 µM), without a hit: at the highest dose activity change, negative = growth inhibition, most hits filed as inhibitors; chicken DT40 Tdp1-/-;hTDP1 cells + 20 nM CPT, ATP luminescence, 48 h; also: potency is read from the fitted curve at half-maximal effect; nearly all actives have a fitted effect of over 55% in size
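Chicken DT40 Tdp1-/- cells complemented with human TDP1, 400 cells/well, exposed to compounds plus 20 nM camptothecin for at least 48 h at 37 C; viability read as ATP content by CellTiter-Glo luminescence.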
HT1080 IDH1KD tx = kills HT-1080 cells with IDH1 knockdown. Potency, µM (highest dose often 46.1 µM), for inactives: at the top dose activity, negative = toxicity, hits mostly cytotoxic. HT-1080 IDH1 knockdown viability, ATP luminescence, 48 h. 360,000 compounds, 2% hits. AID 686971;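 also: potency is read from the fitted curve at half-maximal effect; 0% = DMSO wells and -100% = cell-free medium wells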
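Luminescent ATP read-out (CellTiter-Glo, 10 min at room temperature) after 48 h compound exposure at 37 °C gave viability of IDH1-knockdown HT-1080 cells. Activity was normalised to DMSO and cell-free wells, then fitted as concentration-response curves.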
HT1080NT lethal = kills 2HG-producing HT-1080-NT fibrosarcoma cells; 360,000 compounds, 1.6% hits; Potency, µM (titrated, usually from 46.1 µM), without a hit: at the top dose activity, negative = less viability, hits mostly cytotoxic; HT-1080-NT fibrosarcoma viability, CellTiter-Glo ATP luminescence, 48 h; AID 686970;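 also: NT is the 2HG producing partner of a matched IDH1 knockdown line; potency is read from the fitted curve at half-maximal effect; 0% = DMSO-treated cells and -100% = media-only wells without cells; nearly all actives have a fitted effect of over 55% in size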
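Viability of the 2HG-overproducing fibrosarcoma line after 48 hours of compound exposure at 37 degrees C was determined by luminescence with CellTiter-Glo, and concentration-effect curves were then fitted and categorized.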
IL1B secr inh = inflammasome signaling inhibition, IL-1 beta readout; THP-1 LPS/ATP IL-1B secretion, AlphaLISA, 16 h; stronger effect = lower value; activity change, % at 57.5 µM; 360,000 compounds, 4.7% hits; in the data active = activity change below about -50%; inconclusive = mostly about -30% to -49%
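THP-1 cells pretreated 1 hr with compounds (up to 57.5 uM final), then stimulated with LPS (250 ng/mL final) plus ATP (1.25 mM final); secreted IL-1B measured by AlphaLISA after 16 hr, decreased signal indicating inhibition.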
uPA surface inh = cell surface uPA generation inhibition. cell surface uPA generation assay, qHTS. Potency, µM (series often up to 38.3 µM), without a hit: at the highest dose activity change, negative = inhibition, hits mostly inhibitors. 330,000 compounds, 0.31% hits; active = well fitted inhibition curve with a large enough effect; inconclusive = small, poorly fitted or top-dose-only effect; inactive = no such curve, though single readings can be large or run the other way; tested in mouse RAW 264.7 cells; also: potency is read from the fitted curve at half-maximal effect; nearly all actives have a fitted effect of over 55% in size
* hit, by the source's call; ? = inconclusive; · = no result shown; [ ] = remark or other dose. Unless noted, calls follow the shape of the dose curve; as a rule, active = well fitted curve in the direction sought with a large enough effect; inconclusive = small, poorly fitted or top-dose-only effect, or another doubt; inactive = no such curve, though single readings can be large; an effect the other way counts as inactive or inconclusive. Unless noted, % is scaled to controls: 0 for no effect and ±100 for the full control effect.

SMILES	TDP1 cell noCPT	TDP1 cell CPT	HT1080 IDH1KD tx	HT1080NT lethal	IL1B secr inh	uPA surface inh
COc1ccc(C)cc1NS(=O)(=O)c1ccc2c3c(cccc13)C(=O)N2	?	4.1µM*	·	·	·	·
O=c1c(-c2ccccc2)nc2cnc(N3CCOCC3)nc2n1-c1ccccc1	-4%	4%	·	·	·	·
Cc1ccc(-n2nc(C)c3c(C(=O)Nc4ccc(C)cc4Cl)cc(C)nc32)cc1	?	-24%	·	·	·	·
COc1cc(C#Cc2c(-c3cncn3C)n(C)c3ccc(-c4ccc5[nH]ccc5c4)cc23)cc(OC)c1	?	?	-2%	0%	-27	-8%
COc1ccc(-n2c(SCC(=O)N/N=C(\C)c3cccnc3)nc3ccccc3c2=O)cc1	?	-8%	-1%	4%	19	-5%
OC[C@@H]1CN(Cc2ccc(Cl)cc2)C[C@H](n2cnc3c(Nc4ccccc4)ncnc32)O1	?	?	?	?	12	·
COc1ccccc1CNC(=O)CCCc1nnc2n(C)c(=O)c3sccc3n12	?	-5%	0%	0%	-21	20%
CCC(C)NC(=O)CSc1nnc(-c2ccc(Cl)cc2)n1N (configuration not stated)	-22%	-11%	-2%	1%	21	11%
O=C(Nc1cccc(C(F)(F)F)c1)c1noc2c1CCc1ccccc1-2	?	10µM*	·	·	·	·
COC(=O)c1ccc2nc(C)cc(Nc3cccc(Cl)c3C)c2c1	13µM*	12µM*	·	·	·	·
CCOc1cccc(C(=O)N(Cc2ccc(C(C)C)cc2)C2CCS(=O)(=O)C2)c1 (configuration not stated)	?	21µM*	·	·	·	·
CC(=O)Nc1cccc(-c2ccnc3c2CC(C)(C(=O)NCc2ccc(F)c(F)c2)O3)c1 (configuration not stated)	3.7µM*	3.7µM*	?	?	82	·
Cc1cc(N2CCN(c3ccccc3)CC2)nc(N)n1	-19%	-17%	7%	6%	-14	0%
N#CCCn1c(=O)c(-c2ccc(F)cc2)nc2cnc(Oc3ccccc3)nc21	-19%	12%	·	·	·	·
N#C/C(=C/c1ccc(O)c(O)c1)C(=O)NCc1ccc(Cl)cc1	?	26µM*	?	?	-6	-15%
O=C(Nc1ccc([N+](=O)[O-])cc1)Nc1nc(-c2ccc(Cl)s2)cs1	3.7µM*	4.6µM*	7.3µM*	6.5µM*	-99*	-9%
COc1ccc(C(=O)OCC2CC(c3ccccc3)=NO2)cc1OC (configuration not stated)	?	23µM*	11%	11%	-13	14%
COc1ccc(C(=O)/C=C/c2cn(CC(O)CN(CC(C)C)CC(C)C)c3ccccc23)cc1 (configuration not stated)	16µM*	15µM*	·	·	·	·
Nc1cc(=O)[nH]c(=S)[nH]1	-14%	1%	·	·	·	·
COC(=O)c1ccc(NC(=O)c2cc[n+]([O-])cc2)cc1	?	19%	0%	5%	35	0%
C=CCN(C(=O)CCC(=O)O)C1CC(=O)N(c2ccc(OC)cc2)C1=O (configuration not stated)	-2%	3%	17%	14%	31	3%
Cn1c2c(c(=O)n(C)c1=O)C(c1ccc(Br)cc1)C(C#N)=C(N)N2 (configuration not stated)	23µM*	?	-3%	-2%	13	21%
O=C(NC1CCCC1)c1cccc2c1C(=O)c1ccc(Cl)cc1S2(=O)=O	-20%	-4%	15%	6%	-1	2%
